From ChEMBL document CHEMBL3988442, “University of Dundee, Small-Polar-MMV Screening Library” (2021) come the findings set out here.

Each structure is given as a SMILES string. About 900 (1.7%) of roughly 53,000 compounds showed an effect of 50% or more. What follows is part of a selection rich in strong results, with near analogues and random picks from the rest.

In this assay the test system is Mycobacterium tuberculosis. Description: Cornell - Phenotypic assay to identify agents that inhibit growth of Mycobacterium tuberculosis. In kind it is functional. The arrangement: scale not given: direction of the effect not stated beside the values. To be noted: 10 mM as filed; unlikely as a test dose.
With `CC1CCN(c2ccnc3ccc(Br)cc23)CC1`, the “Percent Effect” value is recorded as 84.63%.

In the case of `CCC(CN1CCCCC1)NC(=O)C1(c2cccc(F)c2)CC1.O=C(O)CC(O)(CC(=O)O)C(=O)O` (stereo not given), the “Percent Effect” value is given as 45.73%.

Take `CN(C)[C@@H]1CCN(C(=O)c2cccn2C)[C@H]1Cc1cnn(C)c1.O=C(O)C(F)(F)F`: the “Percent Effect” value was found to be -22.73%.

As to `CC1(C(=O)NCCCOc2ccccc2F)CC(=O)N2C=CC=CC2=N1` (stereo not given), the “Percent Effect” value was 24.68%. For `FC1(F)CCN(Cc2cccnc2)CC12CCN(c1ccccc1)C2.O=C(O)C(F)(F)F.O=C(O)C(F)(F)F.O=C(O)C(F)(F)F` (stereo not given), the “Percent Effect” value is reported as 59.15%.

As for `CCSCCNc1cc(C)nc2c(C)c(C)nn12`, the “Percent Effect” value is recorded as 75.01%. In the case of `Cc1nnc(CN(Cc2ccc3c(c2)OCO3)C2CCC(C)CC2)o1` (stereo not given) it was 50.97%; in that of `Cc1occc1C(=O)N1CCC2(CC1)CN(c1ccccn1)CCO2.O=C(O)C(F)(F)F`, 15.62%; in that of `Cc1nc(NC2CCCC2)cc(C2CCN2C(=O)c2ccccn2)n1` (stereo not given), -60.39%. In the case of `Cc1cn2c(n1)CCC(NC(=O)c1oc(Br)cc1C)C2` (stereo not given) it was -43.16%. As for `CCOc1cccc(C2CC(=O)NCc3nc(N4CCCC4)sc32)c1` (stereo not given), the figure is -20.96%. On to `CNC(=O)CNCC1(O)CCCN(Cc2ccc(F)c(F)c2)C1=O` (stereo not given), for which the “Percent Effect” value is -12.88%.

For the compound `Cc1ccc(CN(CC(=O)NC2CCOCC2)c2ccc(F)cc2)o1`, the “Percent Effect” value came out at 92.31%. As for `Cc1cc(O)cc(C2CCCN2C(=O)c2ccn(C)n2)n1` (stereo not given), the figure is -43.03%.

Turning to `COc1ccc(CN2CCC3(CCCN(C)C3=O)C2)c(OC)c1C` (stereo not given), the “Percent Effect” value amounted to 52.12%. Turning to `CC(C)OCCC(=O)NS(=O)(=O)N1CCOc2ccccc21`, the “Percent Effect” value is reported as 29.29%.

With `COC(=O)c1sccc1S(=O)(=O)N1CCC(Oc2cnccn2)CC1`, the “Percent Effect” value is reported as 11.89%.

For the compound `CCCNc1ccc(C(=O)NCCc2cccc(Cl)c2)cn1`, the “Percent Effect” value is -5.958%. In the case of `CNc1cc(N2CCCC2CNCc2ccc(C)o2)ncn1` (stereo not given) it was -46.19%. As for `CNc1ncc(C(=O)N2CCOC(C(=O)N3CCCCCC3)C2)cn1` (stereo not given), the figure is -4.246%; as for `Cc1cn([C@H]2CCNC[C@]2(C)O)c(=O)[nH]c1=O`, 34.03%; as for `COc1ccc(C)cc1CN1CCC(c2cc3ncccc3cn2)CC1.Cl`, 102.1%.

On to `COCCN1CCN(S(=O)(=O)c2ccccc2)Cc2cccnc21.O=C(O)C(F)(F)F`, for which the “Percent Effect” value came to 12.13%. For the compound `COc1ccc(OCc2cc(C(=O)N3CCCCO3)n[nH]2)c(Cl)c1`, the “Percent Effect” value was found to be 106.4%. Take `Cc1nc(CN2CCO[C@@H]3CN(C(=O)CC4CC4)CC[C@@H]3C2)cs1`: the “Percent Effect” value is reported as 21.81%.

Take `CN1CCC(NC(=O)Nc2ccc(F)c(Br)c2)C1=O` (stereo not given): the “Percent Effect” value is reported as -9.143%. As for `CC(CC(=O)NS(C)(=O)=O)C1CCCCC1` (stereo not given), the “Percent Effect” value amounted to -16.66%. In the case of `O=C(NCCCN1CCCC1=O)c1ccc(-n2ccc3ccccc32)s1` it was 19.74%; in that of `Cc1c(-c2cccs2)nn2c(O)c3c(nc12)CN(C(=O)C1CC1)C3`, 54.87%; in that of `COc1ncc(-c2cc(NCCN(C)C)nc3[nH]ccc23)c(OC)n1`, -22.77%.

On to `CNC(=O)Cn1c(-c2ccco2)nn(-c2ccccc2OC)c1=O`, for which the “Percent Effect” value was found to be -0.5787%. Consider `Cc1cc(CS(=O)(=O)C(C)C(=O)N(C)c2ccccc2)on1` (stereo not given), for which the “Percent Effect” value turned out to be -17.42%. In the case of `Cc1ccc(-c2nc(CN3CCC(N4CCNC4=O)CC3)co2)cc1`, the “Percent Effect” value was 0.5995%. Consider `COCCn1c(CN2CCCO2)cnc1S(=O)(=O)CC1CCCCC1`, for which the “Percent Effect” value was 19.4%.

Regarding `CCCc1nc(N2CCCCCC2)c2c(n1)c(C)nn2CC`, the “Percent Effect” value worked out at 68.4%. Regarding `COc1nsc2nc(C3CCCN3c3ncccn3)ccc12` (stereo not given), the “Percent Effect” value was determined as 56.9%. In the case of `CC(=O)N1CCC(c2nc(C)cc(-c3ccccc3C(=O)O)n2)CC1` it was -42.06%. In the case of `Cc1ccc(-c2ccc(Cl)nn2)cc1S(N)(=O)=O` it was 6.758%; in that of `Cc1cc(C(=O)NC2CCN(CC(N)=O)CC2)nn1C(C)(C)C`, 11.5%. As for `Cc1cc(C(C)(O)CNC(=O)OC(C)(C)C)c(C)o1` (stereo not given), the figure is 14.94%.

With `Cc1cn2c(n1)CCC(NC(=O)CCOc1cccc(F)c1)C2` (stereo not given), the “Percent Effect” value is reported as 5.433%. As for `c1ccc(Cc2nc(CNC3CCOC4(CCOCC4)C3)no2)cc1` (stereo not given), the figure is 8.637%; as for `Cc1cccc(CN2CCC3(CCN(c4ccccn4)C3)C2=O)c1.O=C(O)C(F)(F)F` (stereo not given), 27.3%.

With `COCCNc1nc(-n2nc(C)cc2C)nc2sc3c(c12)CCCC3`, the “Percent Effect” value was -12.48%. In the case of `CCOc1cccc2c1OCC(C(=O)NS(=O)(=O)c1cccs1)=C2` it was 19.94%; in that of `CC(C)NC(=O)Cc1cnc(-n2cccc2)s1`, 43.3%; in that of `CCOCC(=O)Nc1ccc(N2CCSCC2)cc1C`, 35.44%. As for `Cn1ccc(C(=O)N2CCCC(c3cc4cccnc4c(O)n3)C2)n1` (stereo not given), the figure is -16.1%; as for `Cn1ncc2c(N3CCC(CCO)CC3)nc(C(C)(C)C)nc21`, 26.71%.

As for `O=C(NCc1ccc(F)cc1)N1CCC(C2OCCO2)CC1`, the “Percent Effect” value was 9.763%.
